Data: PubChem BioAssay (NCI)
About 79,000 compounds went through this panel and 15% of them were active in at least one assay; those are over-represented in the sample as a whole. A number with no mark means an inactive call. Activity calls are given as the source filed them. Cut-off read from the data, not from the text of the source: active = growth inhibition above about 70%; inactive = the rest.

Experiments:
[1] = NCI Yeast Anticancer Drug Screen. Data for the rad52 strain (AID 147);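 note: 0% = growth of vehicle-treated control cultures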; conditions: S. cerevisiae rad52 mutant growth inhibition, stronger effect = higher value
In short: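 DNA repair-defective yeast; compound exposure; growth scored against vehicle controls.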

[2] = NCI Yeast Anticancer Drug Screen. Data for the wt1 strain (AID 149);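 note: 0% = growth of vehicle-treated wt1 cultures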; conditions: S. cerevisiae wt1 strain (SPY 50644) growth inhibition, stronger effect = higher value
In short: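 wt1 strain grown with compound or vehicle; inhibition taken from the growth difference.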

[3] = NCI Yeast Anticancer Drug Screen. Data for the rad50EPP+ strain (AID 151);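 note: 0% = growth of vehicle-treated control cultures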; conditions: S. cerevisiae rad50 mutant strain, stronger effect = higher value
In short: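 rad50EPP+ yeast treated with test compounds. Readout: growth vs vehicle control.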

[4] = NCI Yeast Anticancer Drug Screen. Data for the mgt1 strain (AID 153); conditions: S. cerevisiae mgt1 mutant growth inhibition, stronger effect = higher value
In short: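 Growth inhibition relative to vehicle controls was scored for the mgt1 yeast strain after compound exposure.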

[5] = NCI Yeast Anticancer Drug Screen. Data for the rad50 strain (AID 155);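 note: 0% = growth of vehicle-only cultures of the same strain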; conditions: S. cerevisiae rad50 strain growth inhibition, stronger effect = higher value
In short: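 DNA repair mutant yeast, compound exposure, growth read-out; inhibition is taken relative to vehicle.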

[6] = NCI Yeast Anticancer Drug Screen. Data for the mec2-1 strain (AID 157); conditions: S. cerevisiae mec2-1 strain, stronger effect = higher value
In short: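 Growth inhibition is read against vehicle-treated controls after compound exposure of the mec2-1 yeast strain, which is defective in DNA damage repair or cell cycle control.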

[7] = NCI Yeast Anticancer Drug Screen. Data for the rad14 strain (AID 159);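 note: 0% = growth of vehicle-treated control cultures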; conditions: S. cerevisiae rad14 strain growth inhibition, stronger effect = higher value
In short: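 DNA repair-defective yeast, compound-exposed; % growth inhibition derived by comparison with vehicle-treated controls.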

[8] = NCI Yeast Anticancer Drug Screen. Data for the sgs1 mgt1 strain (AID 161);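 note: 0% = growth of cultures given vehicle only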; conditions: S. cerevisiae sgs1 mgt1 strain, stronger effect = higher value
In short: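 This yeast growth screen uses a strain with defined DNA-repair lesions; compound-treated growth is compared with vehicle-treated growth.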

[9] = NCI Yeast Anticancer Drug Screen. Data for the CLN2oe strain (AID 163);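 note: 0% = growth of vehicle-only control cultures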; conditions: S. cerevisiae CLN2oe strain, stronger effect = higher value
In short: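 Compound-treated yeast; growth vs vehicle ctrl = % inhibition. Genetically altered strain (cell-cycle control).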

[10] = NCI Yeast Anticancer Drug Screen. Data for the cln2 rad14 strain (AID 165);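 note: 0% = growth equal to vehicle treated cultures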; conditions: S. cerevisiae cln2 rad14 strain, stronger effect = higher value
In short: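 Growth inhibition, relative to vehicle-treated controls, is the read-out. The test organism is a yeast strain with defined genetic alterations, cln2 rad14.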

[11] = NCI Yeast Anticancer Drug Screen. Data for the bub3 strain (AID 167); conditions: S. cerevisiae bub3 mutant strain, stronger effect = higher value
In short: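 In this screen, a yeast mutant lacking normal mitotic checkpoint function is challenged with compound. Relative growth versus vehicle gives the inhibition value.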

[12] = NCI Yeast Anticancer Drug Screen. Data for the wt2 strain (AID 169);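 note: 0% = growth of vehicle-treated yeast cultures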; conditions: S. cerevisiae wt2 strain growth inhibition, stronger effect = higher value
In short: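 Compound exposure of yeast; growth compared with vehicle controls; inhibition reported.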

[13] = NCI Yeast Anticancer Drug Screen. Data for the sgs1 strain (AID 173);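 note: 0% = growth of vehicle-only control cultures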; conditions: S. cerevisiae sgs1 mutant, stronger effect = higher value
In short: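 Compounds applied to genetically altered yeast; growth compared with vehicle-treated cultures to give % inhibition.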

[14] = NCI Yeast Anticancer Drug Screen. Data for the mlh1 rad18 strain (AID 175); conditions: S. cerevisiae mlh1 rad18 strain growth inhibition, stronger effect = higher value
In short: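 Cells of a genetically altered yeast strain, deficient in DNA damage repair, were treated with compound. Their growth was then compared with that of vehicle-treated cultures to give inhibition.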

[15] = NCI Yeast Anticancer Drug Screen. Data for the rad18 strain (AID 177); conditions: S. cerevisiae rad18 mutant growth inhibition, stronger effect = higher value
In short: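 Compounds are applied to a repair-deficient yeast strain, and growth is compared with that of vehicle-treated cultures to give percent inhibition.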

[16] = at 5.0 µM (retest, dose inferred, filed as 0.5)
[17] = at 50.0 µM (retest, dose inferred, filed as 5.0)

Molecule `CCOc1c(N=Nc2ccccc2OC)c(C)nn1C(=S)S` has a growth inhibition ([1]; at 1.2 µM) of 0%, a growth inhibition ([1]; at 3.7 µM) of 3% and a growth inhibition ([1]; at 11.0 µM) of 11%. The growth inhibition ([1]; at 33.0 µM) was 39%, the growth inhibition ([1]; at 100.0 µM) was 79% (active) and the growth inhibition ([2]; at 1.2 µM) was -1%. For the same molecule, the growth inhibition ([2]; at 3.7 µM) was 1%, the growth inhibition ([2]; at 11.0 µM) was 4% and the growth inhibition ([2]; at 33.0 µM) was 17%. For the same molecule, the growth inhibition ([2]; at 100.0 µM) was 52%, the growth inhibition ([3]; at 1.2 µM) was 2% and the growth inhibition ([3]; at 3.7 µM) was 14%. For the same molecule, the growth inhibition ([3]; at 11.0 µM) was 26%, the growth inhibition ([3]; at 33.0 µM) was 54% and the growth inhibition ([3]; at 100.0 µM) was 79% (active). The growth inhibition ([4]; at 1.2 µM) was -2%, the growth inhibition ([4]; at 3.7 µM) was 1% and the growth inhibition ([4]; at 11.0 µM) was 3%. For the same molecule, the growth inhibition ([4]; at 33.0 µM) was 18%, the growth inhibition ([4]; at 100.0 µM) was 74% (active) and the growth inhibition ([5]; at 1.2 µM) was -1%. For the same molecule, the growth inhibition ([5]; at 3.7 µM) was -1%, the growth inhibition [5, 16] was -2% and the growth inhibition ([5]; at 11.0 µM) was 8%. The growth inhibition ([5]; at 33.0 µM) was 22%, the growth inhibition [5, 17] was 36% and the growth inhibition ([5]; at 50.0 µM) was 98.5% (active). It also gave a growth inhibition ([5]; at 100.0 µM) of 65%, a growth inhibition ([6]; at 1.2 µM) of -1% and a growth inhibition ([6]; at 3.7 µM) of 0%. For the same molecule, the growth inhibition [6, 16] was -7%, the growth inhibition ([6]; at 11.0 µM) was 2% and the growth inhibition ([6]; at 33.0 µM) was 19%. For the same molecule, the growth inhibition [6, 17] was 4%, the growth inhibition ([6]; at 50.0 µM) was 97.8% (active) and the growth inhibition ([6]; at 100.0 µM) was 60%. It also gave a growth inhibition ([7]; at 1.2 µM) of 4%, a growth inhibition ([7]; at 3.7 µM) of -1% and a growth inhibition ([7]; at 11.0 µM) of 4%. The growth inhibition ([7]; at 33.0 µM) was 4%, the growth inhibition ([7]; at 100.0 µM) was 78% (active) and the growth inhibition [8, 16] was 4%. The growth inhibition [8, 17] was 49%, the growth inhibition ([8]; at 50.0 µM) was 97.7% (active) and the growth inhibition ([9]; at 1.2 µM) was -6%. For the same molecule, the growth inhibition ([9]; at 3.7 µM) was 0%, the growth inhibition ([9]; at 11.0 µM) was -3% and the growth inhibition ([9]; at 33.0 µM) was 7%. It also gave a growth inhibition ([9]; at 100.0 µM) of 59%, a growth inhibition [10, 16] of -45% and a growth inhibition [10, 17] of 4%. For the same molecule, the growth inhibition ([10]; at 50.0 µM) was 98% (active), the growth inhibition ([11]; at 1.2 µM) was -7% and the growth inhibition ([11]; at 3.7 µM) was -1%. For the same molecule, the growth inhibition [11, 16] was -25%, the growth inhibition ([11]; at 11.0 µM) was 15% and the growth inhibition ([11]; at 33.0 µM) was 34%. For the same molecule, the growth inhibition [11, 17] was 50%, the growth inhibition ([11]; at 50.0 µM) was 98% (active) and the growth inhibition ([11]; at 100.0 µM) was 67%. For the same molecule, the growth inhibition ([12]; at 1.2 µM) was 0%, the growth inhibition ([12]; at 3.7 µM) was 3% and the growth inhibition ([12]; at 11.0 µM) was 10%. The growth inhibition ([12]; at 33.0 µM) was 32%, the growth inhibition ([12]; at 100.0 µM) was 75% (active) and the growth inhibition ([13]; at 1.2 µM) was -1%. The growth inhibition ([13]; at 3.7 µM) was 3%, the growth inhibition ([13]; at 11.0 µM) was 14% and the growth inhibition ([13]; at 33.0 µM) was 45%. The growth inhibition ([13]; at 100.0 µM) was 86% (active), the growth inhibition [14, 16] was -30% and the growth inhibition [14, 17] was 56%. For the same molecule, the growth inhibition ([14]; at 50.0 µM) was 98.3% (active), the growth inhibition ([15]; at 1.2 µM) was -11% and the growth inhibition ([15]; at 3.7 µM) was -3%. For the same molecule, the growth inhibition ([15]; at 11.0 µM) was 4%, the growth inhibition ([15]; at 33.0 µM) was 32% and the growth inhibition ([15]; at 100.0 µM) was 70% (active).
